Records with an inconclusive call do not appear. A call without a number means that no potency is given here. Activity calls are given as the source filed them. The call rests on the fitted dose curve; in most records, active means well fitted inhibition curve with a large enough effect; inconclusive means small, poorly fitted or top-dose-only effect; inactive means flat fitted curve, though single readings scatter.
The compounds below were run on TAB109 (assay: qHTS profiling for inhibitors of Plasmodium falciparum proliferation (AID 504749; further: nearly all actives have a fitted effect of over 60% in size)). Settings: P. falciparum in erythrocytes, SYBR Green DNA, 72 h; series mostly up to 28.7 µM.
Summary of the method: (§1)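 Quantitative HTS: compounds pinned into medium, infected erythrocytes added (0.3% parasitemia, 2.5% hematocrit), 72 h culture at 37 C under 5% CO2. Saponin/Triton lysis with SYBR Green I, overnight RT, then fluorescence read.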
Potency means the concentration at half of the fitted maximal effect.

With `CC(=O)OCC(=O)[C@@]1(O)CCC2C3C[C@H](C)C4=CC(=O)C=CC4(C)C3C(O)CC21C` (stereo not given in full) as the compound, how does the Potency read?
The Potency was “inactive”.

How did the Potency turn out when `CN[C@H](C)CCC=C(C)C` was run?
Its Potency is 398 nM (active).

For `CC1(C)C2CC[C@]1(C)[C@@H](O)C2`, which Potency is on record?
The Potency was “inactive”.

Which Potency does the source give for `OCC1O[C@H](Oc2ccc(O)cc2)C(O)C(O)C1O` (stereo not given in full) here?
The Potency was “inactive”.

Which Potency does the source give for `Nc1nc(F)nc2c1ncn2[C@@H]1O[C@H](CO)[C@@H](O)[C@H]1O` here?
Its Potency is “inactive”.

Which Potency does the source give for `CC1OC(OC2CCC3(C)C(CCC4C3CC(O)C3(C)C(C5=CC(=O)OC5)CCC43O)C2)CC(O)C1OC1CC(O)C(OC2CC(O)C(OC3OC(CO)C(O)C(O)C3O)C(C)O2)C(C)O1` (stereo not given) here?
The Potency was “inactive”.

How did the Potency turn out when `CC1OC(OCC2OC(Oc3c(-c4ccc(OCCO)c(OCCO)c4)oc4cc(OCCO)cc(O)c4c3=O)C(O)C(O)C2O)[C@@H](O)C(O)C1O` (stereo not given in full) was run?
The Potency was “inactive”.

The compounds below were run on TAB113 in the same assay as above. Settings: P. falciparum in erythrocytes, SYBR Green DNA, 72 h; series mostly up to 28.7 µM.
Summary of the method: as §1

`CCCCCCCCCCCCCCCC(=O)OC[C@H](O)[C@H]1OC[C@@H](O)[C@@H]1O` was tested. Which Potency did it give?
Its Potency is “inactive”.

With `CCCCC(=O)OCC(=O)[C@]1(O)Cc2c(O)c3c(c(O)c2[C@H](OC2CC(NC(=O)C(F)(F)F)C(O)C(C)O2)C1)C(=O)c1c(OC)cccc1C3=O` (stereo not given in full) as the compound, how does the Potency read?
The Potency was 2510 nM (active).

How did the Potency turn out when `C[C@H]1OC(OC2C(O)[C@@H](O)C(OC3C(O)[C@@H](O)C(O)O[C@@H]3CO)O[C@@H]2CO)[C@H](O)C(O)C1N[C@H]1C=C(CO)[C@@H](O)[C@H](O)C1O` (stereo not given in full) was run?
The Potency was “inactive”.

For `CCN(CC)CC(=O)Nc1c(C)cc(C)cc1C`, which Potency is on record?
The Potency was “inactive”.

Which Potency does the source give for `CC(=O)N[C@H]1[C@H](O[C@@H]2c3ccc(c(Cl)c3)Oc3cc4cc(c3O[C@@H]3O[C@H](CO)[C@@H](O)[C@H](O)C3C)Oc3ccc(cc3Cl)C[C@H]3NC(=O)[C@@H](N)c5ccc(O)c(c5)Oc5cc(O)cc(c5)[C@H](NC3=O)C(=O)N[C@H]4C(=O)N[C@H]3C(=O)N[C@@H]2C(=O)N[C@@H](C(=O)O)c2cc(O)cc(O[C@H]4O[C@H](CO)[C@@H](O)C(O)[C@@H]4O)c2-c2cc3ccc2O)O[C@H](CO)[C@@H](O)[C@@H]1O` (stereo not given in full) here?
Its Potency is “inactive”.

How did the Potency turn out when `NC(=O)c1ncn(C2OC(CO)C(O)C2O)c1N` (stereo not given) was run?
The Potency was “inactive”.

How did the Potency turn out when `C[C@H]1[C@@H](OC(=O)CCC(=O)O)OC2OC3(C)CC[C@H]4[C@H](C)CC[C@@H]1[C@@]24OO3` (stereo not given in full) was run?
Its Potency is 2 nM (active).

`CC1(Cn2ccnn2)[C@H](C(=O)O)N2C(=O)C[C@H]2S1(=O)=O` (stereo not given in full) was tested. Which Potency did it give?
The Potency was “inactive”.

How did the Potency turn out when `CN(C)CC/C=C1\c2ccccc2COc2ccc(CC(=O)O)cc21` was run?
Its Potency is “inactive”.

For `CCCC(=O)O[C@]1(C(=O)COC(C)=O)CC[C@H]2C3C[C@H](F)C4=CC(=O)C=CC4(C)[C@@]3(F)[C@@H](O)CC21C` (stereo not given in full), which Potency is on record?
The Potency was “inactive”.

How did the Potency turn out when `OCCN1CC(O)C(O)C(O)C1CO` (stereo not given) was run?
Its Potency is “inactive”.

Which Potency does the source give for `COc1cc2c(cc1O)CCN[C@@]21CS[C@H]2c3c(OC(C)=O)c(C)c4c(c3C(COC1=O)N1C2C2c3c(cc(C)c(OC)c3O)CC([C@@H]1O)N2C)OCO4` (stereo not given in full) here?
Its Potency is 0.9 nM (active).

`CC(CCC(=O)O)C1CCC2C3C(=O)C[C@@H]4CC(=O)CC[C@@]4(C)C3CC(=O)[C@]12C` (stereo not given in full) was tested. Which Potency did it give?
Its Potency is “inactive”.

`C[n+]1c2cc(N)ccc2cc2ccc(N)cc21` was tested. Which Potency did it give?
The Potency was 891 nM (active).

With `O=C(OC[C@@H]1O[C@@](O)(COC(=O)c2cccnc2)[C@H](OC(=O)c2cccnc2)[C@H]1OC(=O)c1cccnc1)c1cccnc1` as the compound, how does the Potency read?
Its Potency is “inactive”.

`O=[N+]([O-])O[C@H]1CO[C@H]2[C@@H]1OC[C@H]2O` was tested. Which Potency did it give?
Its Potency is “inactive”.

`COc1cccc(OC)c1C(=O)NC1C(=O)N2C1SC(C)(C)C2C(=O)O` (stereo not given) was tested. Which Potency did it give?
Its Potency is “inactive”.

How did the Potency turn out when `NC[C@@H]1O[C@H](OC2[C@@H](CO)O[C@@H](OC3[C@H](O)[C@H](N)C[C@H](N)[C@H]3OC3O[C@H](CO)[C@@H](O)[C@H](O)[C@@H]3N)[C@H]2O)C(N)[C@H](O)[C@@H]1O` (stereo not given in full) was run?
The Potency was “inactive”.

With `Cc1ccc(S(=O)(=O)NC(=O)NC(C)Cc2ccccc2)cc1` (stereo not given) as the compound, how does the Potency read?
Its Potency is “inactive”.

With `C[S+](C)CC[C@H](N)C(=O)O` as the compound, how does the Potency read?
Its Potency is “inactive”.

How did the Potency turn out when `CC[C@@H]1/C=C(\C)C[C@H](C)C[C@H](OC)[C@H]2O[C@@](O)(C(=O)C(=O)N3CCCC[C@H]3C(=O)O[C@H](/C(C)=C/[C@@H]3CC[C@H](Cl)[C@H](OC)C3)[C@H](C)[C@@H](O)CC1=O)[C@H](C)C[C@@H]2OC` was run?
Its Potency is “inactive”.

`NC(=O)C1CC2(NC(=O)NC2=O)c2cc(F)ccc2O1` (stereo not given) was tested. Which Potency did it give?
The Potency was “inactive”.

With `CC[C@@]1(O)C[C@H](O[C@H]2C[C@@H](N(C)C)[C@@H](O[C@H]3C[C@@H](O)[C@@H](O[C@H]4CCC(=O)[C@@H](C)O4)[C@@H](C)O3)[C@@H](C)O2)c2c(cc3c(c2O)C(=O)c2c(O)cccc2C3=O)[C@H]1C(=O)OC` as the compound, how does the Potency read?
Its Potency is 199 nM (active).

Which Potency does the source give for `CCCCCCCCCCCC(=O)OCC(O)C1OCC(O)C1O` (stereo not given) here?
The Potency was “inactive”.

Which Potency does the source give for `C/C1=C2/[N-]C(C(CC(N)=O)[C@@]2(C)CCC(=O)NCC(C)OP(=O)([O-])O[C@H]2[C@@H](O)[C@@H](n3cnc4cc(C)c(C)cc43)O[C@@H]2CO)[C@]2(C)N=C(/C(C)=C3N=C(/C=C4N=C1C(CCC(N)=O)C\4(C)C)[C@@H](CCC(N)=O)[C@]\3(C)CC(N)=O)[C@@H](CCC(N)=O)[C@]2(C)CC(N)=O.CC(=O)O.[Co]` (stereo not given in full) here?
Its Potency is “inactive”.

How did the Potency turn out when `CC1(C)OC[C@@H]2O[C@@]3(C(=O)O)OC(C)(C)O[C@@H]3[C@@H]2O1` was run?
The Potency was “inactive”.

`Cc1ccccc1N1C(=O)c2cc(N)ccc2N/C1=C\F` was tested. Which Potency did it give?
The Potency was “inactive”.

Which Potency does the source give for `CCC(C(=O)O)C1OC(C(C)C(O)C(C)C(=O)C(CC)C2OC3(C=CC(O)C4(CCC(C)(C5CCC(O)(CC)C(C)O5)O4)O3)C(C)CC2C)C(C)CC1C` (stereo not given) here?
The Potency was 79.4 nM (active).

For `O=C1C(I)=CC(=C(c2cc(I)c(O)c(I)c2)c2ccccc2C(=O)O)C=C1I`, which Potency is on record?
Its Potency is “inactive”.

With `NC(=O)NC(CCC(=O)O)C(=O)O` (stereo not given) as the compound, how does the Potency read?
Its Potency is “inactive”.

With `COC1CC2CCC(C)[C@](O)(O2)C(=O)C(=O)N2CCCCC2C(=O)OC(C(C)CC2CCC(O)C(OC)C2)CC(=O)C(C)/C=C(/C)C(O)C(OC)C(=O)C(C)CC(C)C=CC=C/C=C\1C` (stereo not given in full) as the compound, how does the Potency read?
The Potency was 1410 nM (active).

For `CC(=O)OCC(=O)[C@@]1(O)CCC2C3C[C@H](C)C4=CC(=O)C=CC4(C)C3C(O)CC21C` (stereo not given in full), which Potency is on record?
The Potency was “inactive”.

`CN[C@H](C)CCC=C(C)C` was tested. Which Potency did it give?
Its Potency is 178 nM (active).

`CC1(C)C2CC[C@]1(C)[C@@H](O)C2` was tested. Which Potency did it give?
The Potency was “inactive”.

`OCC1O[C@H](Oc2ccc(O)cc2)C(O)C(O)C1O` (stereo not given in full) was tested. Which Potency did it give?
The Potency was “inactive”.

How did the Potency turn out when `Nc1nc(F)nc2c1ncn2[C@@H]1O[C@H](CO)[C@@H](O)[C@H]1O` was run?
The Potency was “inactive”.

How did the Potency turn out when `CC1OC(OC2CCC3(C)C(CCC4C3CC(O)C3(C)C(C5=CC(=O)OC5)CCC43O)C2)CC(O)C1OC1CC(O)C(OC2CC(O)C(OC3OC(CO)C(O)C(O)C3O)C(C)O2)C(C)O1` (stereo not given) was run?
The Potency was “inactive”.

`CC1OC(OCC2OC(Oc3c(-c4ccc(OCCO)c(OCCO)c4)oc4cc(OCCO)cc(O)c4c3=O)C(O)C(O)C2O)[C@@H](O)C(O)C1O` (stereo not given in full) was tested. Which Potency did it give?
The Potency was “inactive”.

Source: PubChem BioAssay (NCATS)
